# Laboratory results published in PubChem BioAssay AID1508622 (National Center for Advancing Translational Sciences (NCATS), 2021).
# A number with no mark means an inactive call. Calls follow the shape of the dose curve; as a rule, active = well fitted activation curve with a large enough effect; inconclusive = small, poorly fitted or top-dose-only effect; inactive = no such curve, though single readings can be large or run the other way.
# Test: Confirmatory qHTS for Identification of Small Molecule Activators of Huntingtin-Antisense Promoter Activity
# Conditions: HEK293 HTT-AS promoter firefly luciferase reporter, 24 h; series mostly up to 57.5 µM; activity change, positive = activation: at the top concentration
# Source text: Assay Provider: Russell L. Margolis M.D.
# Department Neurology, Johns Hopkins University School of Medicine, Baltimore, MD
# Huntington's Disease (HD) is a neurodegenerative disorder caused by a CAG repeat expansion in exon 1 of huntingtin (HTT). While there are currently no disease-modifying treatments for HD, recent efforts have focused on development of nucleotide-based therapeutics to lower HTT expression. As an alternative to siRNA or oligonucleotide methods, we hypothesized that suppression of HTT expression might be accomplished by small molecules that either (1) directly decrease HTT expression by suppressing HTT promoter activity or (2) indirectly decrease HTT expression by increasing the promoter activity of HTT-AS, the gene antisense to HTT that appears to inhibit expression of HTT.
# We developed and employed a high throughput screen for modifiers of HTT and HTT-AS promoter activity using luminescent reporter HEK293 cells; of the 52,041 compounds tested, we identified 898 replicable hits. We used a rigorous stepwise approach to assess compound toxicity and the capacity of the compounds to specifically lower huntingtin protein in 5 different cell lines, including HEK293 cells, HD lymphoblastoid cells, mouse primary neurons, HD iPSCs differentiated into cortical-like neurons, and HD hESCs. We found no compounds which were able to lower huntingtin without lowering cell viability in all assays, though the potential efficacy of a few compounds at non-toxic doses could not be excluded.
# SEQUENCE No. (1, 2, 3, etc.); […] (e.g., Cells, Incubation, Reagent, etc.); VALUE and DESCRIPTION.
# 1; Reagent; 4 uL; 2,500 Hek293 luciferase reporter cells per wells
# 3; Compound; 23 nL; Control inhibitor / compound library
# 5; Reagent; 2.5 uL; Firefly Luc reagent; Dual-Glo Luciferase Reporter Assay System (Promega)
# 6; Time; 10 min; room temperature incubation
# 7; Detection; Luminescence; FLuc
# NOTES (numbers refer to sequence above)
# 1; High-throughput screening, measuring luminescence from a Hek293 luciferase reporter, was performed in 1,536 well white-walled tissue-culture treated plates. 2,500 cells were plated in 4 uL of Opti-MEM per well using a Multidrop Combi Reagent Dispenser (ThermoFisher).
# 2; Assay plates were cultured for 24 hours.
# 3; Control inhibitor (PTC124; final concentration of 50 uM) and compound library (at final concentrations of 460 nM - 57.5 uM) were added to the assay plate using the Kalypsis Pintool Robotic System equipped with 1536 pinheads.
# 4; Cells were then incubated for 24 hours at 37C prior to luminescence measurements.
# 5; In all cases, luminescence was measured using the Dual-Glo Luciferase Reporter Assay System (Promega) following the manufacturer's instructions.
# 6; Room temperature incubation.
# 7; Luminescence signal was obtained using the PerkinElmer ViewLux plate reader. Results were normalized to vehicle control (0% activity) and zero RLU (-100% activity).
row,SMILES,"activity change, positive = activation [%]"
1,O=c1c2ccccc2nc(/C=C\c2ccc(F)cc2)n1-c1ccccc1F,-17
2,CCN(CC)C(=O)c1ccc(NC(=O)CCn2nc(-c3ccc(Cl)cc3)c3ccccc3c2=O)cc1,-34.6
3,Cc1cc(-n2c(/C=C/c3ccc(Br)s3)nc3ccccc3c2=O)ccc1Br,-10.7
4,CSc1ccc(CN2CCN(C(=O)COc3cccc(C)c3)CC2)cc1,-83.9
5,CC(C)N[C@@H]1CCn2c(=O)[nH]c3cccc(c32)[C@@H]1O,-4.14
6,COc1cccc(C2SCC(=O)Nc3c2c(C)nn3-c2ccc(C)c(Cl)c2)c1OC (configuration not stated),-31.6
7,Cc1cccc(-n2c(/C=C\c3cccc(Br)c3)nc3ccccc3c2=O)c1,-4.07
8,N#Cc1ccccc1NC(=O)c1cccn(Cc2ccccc2)c1=O,-45.2
9,Cc1ccc(-n2c(/C=C/c3ccc(Br)s3)nc3ccccc3c2=O)cc1,-11.2
10,CCCOc1ccc(C2SCC(=O)Nc3c2c(C)nn3-c2cccc(C)c2)cc1OC (configuration not stated),-25.4
11,CC(C)(O)C=CC(=O)[C@](C)(O)[C@H]1[C@H](O)C[C@]2(C)[C@@H]3CC=C4[C@@H](C=C(O)C(=O)C4(C)C)[C@]3(C)C(=O)C[C@@]12C,-94.1
12,CCCCc1ccc(NC(=O)c2cccn(Cc3ccc(Cl)cc3)c2=O)cc1,-94.5
13,COc1ccc(-n2c(/C=C\c3ccccc3F)nc3ccccc3c2=O)cc1OC,-15.9
14,Cc1ccccc1Cn1cccc(C(=O)Nc2nc3ccccc3s2)c1=O,-57.1
15,CCOc1ccc(NC(=O)c2cccn(Cc3cccc(Cl)c3)c2=O)cc1,-91.2
16,O=c1c2ccccc2nc(/C=C/c2cccc3ccccc23)n1-c1ccccc1Cl,-10.9
17,CCOC(=O)c1ccc(NC(=O)c2cccn(Cc3ccccc3F)c2=O)cc1,-95.2
18,CCN(CC)C(=O)N[C@@H]1C=C2c3cccc4[nH]cc(c34)C[C@@H]2N(C)C1,-9.95
19,O=C(N[C@H]1CN2CCC1CC2)c1ccc(Cl)cc1,-6.33
20,COC(=O)c1ccc(NC(=O)c2cccn(Cc3ccccc3C)c2=O)cc1,-84.1
21,Nc1c(C(=O)Nc2ccc(Cl)c(C(F)(F)F)c2)sc2nc3c(cc12)N1CCC3CC1,-91.5
22,Cc1ccc(-n2c(/C=C\c3ccc(F)c(F)c3)nc3ccccc3c2=O)c(C)c1,-7.94
